# Source: PubChem BioAssay AID2013 (Sanford-Burnham Center for Chemical Genomics, 2009)
# The whole screen tested about 290,000 compounds, of which about 370 (0.13%) were called active.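 How the source made its calls: active means spots per cell inhibited over 60%, with over 100 cells counted and total cytoplasm intensity under 500,000; inconclusive means wells with under 100 cells, flagged as likely toxic; inactive means the rest.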 Shown is part of a subset that was picked to be rich in actives. Potency and affinity values are given separately.
# Biological target: G-protein coupled receptor 55 (Homo sapiens) (UniProt Q9Y2T6)
# Sequence (Q9Y2T6 whole entry, looked up): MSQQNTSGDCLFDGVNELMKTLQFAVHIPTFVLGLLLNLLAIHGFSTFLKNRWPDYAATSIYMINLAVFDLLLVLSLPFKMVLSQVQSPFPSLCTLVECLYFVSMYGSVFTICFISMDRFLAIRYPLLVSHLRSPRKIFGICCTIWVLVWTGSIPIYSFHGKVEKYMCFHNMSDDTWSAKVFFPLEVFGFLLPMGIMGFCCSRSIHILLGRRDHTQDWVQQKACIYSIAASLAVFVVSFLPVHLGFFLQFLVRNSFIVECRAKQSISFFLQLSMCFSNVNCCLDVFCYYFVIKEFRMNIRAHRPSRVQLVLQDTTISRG
# Experiment: GPR55 antagonists blocking LPI-driven arrestin recruitment, primary screen, imaging, U2OS, beta-arrestin-GFP, LPI agonist (AID 2013);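 further: U2OS cells stably carrying GPR55 and arrestin-GFP stimulated by 5 µM LPI near EC80; imaged beta-arrestin-GFP aggregate spots per cell after agonist stimulation; plate controls were LPI-stimulated DMSO wells for no effect and DMSO wells without LPI for full effect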
# Settings: U2OS GPR55 beta-arrestin-GFP translocation imaging, LPI antagonism; at 10 µM; active compounds read high
row,SMILES,inhibition
1,COc1ccc(C2CC(c3ccc(F)cc3)=NN2c2ccccc2)cc1OC (centres undefined),1.5% (inactive)
2,Cc1cc(NC(=O)C2C3C(=O)N(Cc4ccc(Cl)cc4)C(C(=O)NC4CCCCC4)C34C=CC2(C)O4)no1 (centres undefined),9.6% (inactive)
3,COc1cc(C2=NOC(C(=O)Nc3cc(C)on3)C2)cc(OC)c1OC (centres undefined),0.6% (inactive)
4,O=C(O)CSc1ncnc2scc(-c3ccccc3)c12,3.8% (inactive)
5,Cc1ccc(N(CC(=O)NCCc2ccc(F)cc2)S(=O)(=O)c2ccc(Cl)c([N+](=O)[O-])c2)c(C)c1,65.4% (active)
6,CCc1ccc2c(c1)cc(CN(C(=S)Nc1ccccc1C)C1CC1)c1nnnn12,-0.7% (inactive)
7,C=CCn1c(SCC(=O)Nc2ccc(F)cc2F)nc2c([nH]c3ccccc32)c1=O,-3.4% (inactive)
8,CCN1CCN(CCNC(=O)c2ccc3c(c2)N(Cc2ccc(F)cc2)C(=O)/C(=C/c2ccccc2)S3)CC1,70.3% (active)
9,Nc1nonc1-n1nnc(C(=O)N/N=C/c2ccccc2Cl)c1-c1ccc2c(c1)OCO2,-3.5% (inactive)
10,Cc1cc(NC(=O)CSc2nnc(C)o2)no1,4.5% (inactive)
11,O=C(NCC1CC1)Nc1ccc(Cl)cc1,10.7% (inactive)
12,Cc1sc2nc(CC(=O)NN)[nH]c(=O)c2c1C,6.8% (inactive)
13,COc1ccc(-c2nnn(CC(=O)NCCc3ccc(OC)c(OC)c3)n2)cc1,-2.6% (inactive)
14,O=C1C2C3C=CC(C3)C2C(=O)N1CCCCCCN1C(=O)C2C3C=CC(C3)C2C1=O (centres undefined),12% (inactive)
15,CCN(CC)S(=O)(=O)c1ccc(NCC2COc3ccccc3O2)c([N+](=O)[O-])c1 (centres undefined),8.6% (inactive)
16,CC(=O)Nc1ccc(S(=O)(=O)NC(CC(=O)NCCc2ccccc2)C(C)C)cc1 (centres undefined),12.5% (inactive)
17,CC(C)CCN(Cc1ccco1)S(=O)(=O)c1ccc(-c2ccc(=O)[nH]n2)s1,12.8% (inactive)
18,COc1ccc(-n2ncc(C(=O)NC3CC3)c2C2CCN(C(=O)OC(C)(C)C)CC2)cc1,12.4% (inactive)
19,O=C(CCCn1c(=O)[nH]c2ccccc2c1=O)N1CCN(c2ccccn2)CC1,3.9% (inactive)
20,COc1ccc(CN(CCC#N)C(=S)NC(=O)c2ccccc2)cc1,21.1% (inactive)
21,O=C(Nc1ccnc(=O)[nH]1)c1sc2ccccc2c1Cl,5.4% (inactive)
22,CC(=O)N1CCN(c2nc(C)nc3sc4c(c23)CCC(C)C4)CC1 (centres undefined),22.1% (inactive)
23,CC1CN(S(=O)(=O)c2ccc(NC(=O)CCN3C(=O)c4ccccc4C3=O)cc2)CC(C)O1 (centres undefined),4.4% (inactive)

row,SMILES,inhibition
1,COC(=O)CCC(=O)OC1(C)C(=O)C=C2C=C(C3CC3)N(C3CC3)C=C2C1=O (centres undefined),5.7% (inactive)
2,O=C(Nc1ccccc1Cl)c1ccccc1,3.2% (inactive)
3,Cc1ccc2nc3c(cc(C(=O)NCc4ccco4)c(=N)n3Cc3ccco3)c(=O)n2c1,23.2% (inactive)
4,Oc1ccc(/C=N/Nc2nc(-c3cccnc3)nc3ccccc23)c(O)c1,1.9% (inactive)
5,COc1ccc(-c2csc(N(CC3CCCO3)C(=O)c3ccccc3)n2)cc1 (centres undefined),0.7% (inactive)
6,COc1ccc(C(CCNC(C)c2ccccc2)c2ccc(F)cc2)cc1 (centres undefined),29.1% (inactive)
7,CC(=O)N(C(C)=O)c1nc(-c2ccccc2)cn1/N=C/c1ccccc1,7.8% (inactive)
8,O=C(O)c1ccc(NC(=S)NC(=O)c2cccc(COc3ccccc3)c2)cc1,-20.3% (inactive)
9,COc1ccc(OCc2nnc(SCC(=O)Nc3ccccc3F)o2)cc1,-6.5% (inactive)
10,C#CCOCCOCCOCCNc1nc(N2CCN(C(=O)[C@H](Cc3cc4ccccc4[nH]3)n3cc([C@@H](N)C(C)CC)nn3)CC2)nc(N2CCN(C(=O)[C@H](CCCCN)n3cc([C@@H](N)CC(C)C)nn3)CC2)n1 (some centres undefined),22.1% (inactive)
11,CCOC(=O)c1c(NC(=O)c2cccnc2)sc(C)c1C,-12.1% (inactive)
12,Cc1cc(C)c(C(=O)CN2C(=O)NC3(CCC(C)CC3)C2=O)cc1C (centres undefined),0.1% (inactive)
13,CCOC(=O)c1cc(C#N)c(SC)nc1-c1ccccc1,18% (inactive)
14,O=C(Nc1ccc(-n2cnnn2)cc1)C(c1ccccc1)c1ccccc1,6.3% (inactive)
15,O=C(NC12CC3CC(CC(C3)C1)C2)c1ccc(-c2ccccc2Cl)o1,-9.4% (inactive)
16,CC(=O)Nc1ccc(Nc2nc(C(F)(F)F)nc3c2nnn3Cc2ccccc2Cl)cc1,-4.9% (inactive)
17,O=C(O)COc1ccccc1/C=C1\SC(=Nc2ccc(F)cc2)N(c2ccc(F)cc2)C1=O,12.7% (inactive)
18,Cc1nc(-c2ccc([N+](=O)[O-])cc2)sc1C(=O)O,6.9% (inactive)
19,COc1ccc(/C=C/c2nc3ccccc3n2C)cc1,-8.1% (inactive)
20,CCS(=O)(=O)Nc1ccc(Cc2ccncc2)cc1,-1.6% (inactive)
21,O=C(O)c1cccc(Nc2cc(Cl)c3nonc3c2[N+](=O)[O-])c1,-6.5% (inactive)
22,CCN(C(=O)CSc1nnc(Nc2ccccc2C)s1)C1CCS(=O)(=O)C1 (centres undefined),12.3% (inactive)
23,COc1ccc(CNS(=O)(=O)c2ccc3c(c2)CCN3C(=O)C2CC2)cc1,5.8% (inactive)

row,SMILES,inhibition
1,CCCNC(=O)c1nnsc1Sc1ccc(Cl)cc1,-10.7% (inactive)
2,O=S(=O)(NCC1CCN(c2ccc(S(=O)(=O)N3CCOCC3)cc2)CC1)c1ccccc1,0.7% (inactive)
3,CC(C)(C)c1nn(-c2ccccc2)c2[nH]c(=O)c(CNc3ccc4c(c3)OCCO4)cc12,16.1% (inactive)
4,CC(C)CCNC(=O)CN(Cc1ccc(F)cc1)C(=O)CCC(=O)Nc1ccccn1,4.6% (inactive)
5,Cc1cc(CSc2ccccc2)ccc1NC(=O)COc1ccccc1C,5.6% (inactive)
6,Cn1nc(-c2ccccn2)nc2c(=O)n(C)c(=O)nc1-2,45.9% (inactive)
7,Cc1ccc(/C=c2\s/c(=C(/C#N)C(=O)N3CCCC3)n(Cc3ccco3)c2=O)s1,5.1% (inactive)
8,CN(C(=O)c1ccc(OC2CCN(Cc3ccccn3)CC2)cc1)C1CCCCC1,-18.7% (inactive)
9,COc1cc(NC(=O)CSCC(=O)Nc2cc(OC)cc(OC)c2)cc(OC)c1,-13.3% (inactive)
10,COc1ccc(C(=O)OCC(=O)NC2CCCC2)c(OC)c1OC,3.7% (inactive)
11,CCCCCCCc1c(C)nc(N2CCOCC2)[nH]c1=O,3.4% (inactive)
12,NC(=O)[C@@H]1CCOc2c(F)cc([N+](=O)[O-])cc2C(=O)N[C@@H](CO)C(=O)NCC(=O)N1,1.8% (inactive)
13,NC(=NC(=O)c1ccccc1)N1CCN(C(c2ccccc2)c2ccccc2)CC1,22.5% (inactive)
14,COc1ccc(C2c3ccc4ccccc4c3Oc3ncn(Cc4ccco4)c(=N)c32)cc1OC (centres undefined),96.1% (inactive)
15,CCOc1ccc(Cl)cc1CSc1n[nH]c(C)n1,-12.3% (inactive)
16,CNC(=S)NN(c1ccccc1)c1ccccc1,5.4% (inactive)
17,COc1ccc(C2CCCN2CC(O)COc2ccccc2C(C)C)cc1 (centres undefined),5.6% (inactive)
18,CCNC(=S)N(Cc1c(C)noc1C)c1ccccc1,-9.5% (inactive)
19,COc1ccccc1N1CCN(C(=O)NC23CC4CC(CC(C4)C2)C3)CC1,6.5% (inactive)
20,COC(=O)COc1ccc(S(=O)(=O)NCc2ccco2)cc1,10.1% (inactive)
21,N=c1c2c(-c3ccccc3)c(-c3ccccc3)n(Cc3ccco3)c2ncn1CCO,58.3% (inactive)
22,O=C1CC(N2CCN(c3ccccn3)CC2)C(=O)N1c1ccc(Cl)cc1 (centres undefined),-0.1% (inactive)
23,COc1ccc(C2c3sc(=O)[nH]c3SC3C4CCC(C4)C23)cc1 (centres undefined),39.7% (inactive)

row,SMILES,inhibition
1,O=C1CC(SC(=Nc2ccccc2)Nc2ccccc2)C(=O)N1c1cccc(Cl)c1 (centres undefined),17.2% (inactive)
2,COC(=O)c1cccc(S(=O)(=O)N2CCC(c3nc4ccccc4o3)CC2)c1,4.8% (inactive)
3,Cc1nc2ccc(S(=O)(=O)NC(C(=O)Nc3nccs3)C(C)C)cc2s1 (centres undefined),17.8% (inactive)
4,CC(=O)N(C1CC(C)C(C#N)(C#N)C1(C#N)C#N)N(C)C (centres undefined),7.5% (inactive)
5,COc1cccc(C(=O)Nc2cc(C(=O)NCc3ccc(C)cc3)ccc2N2CCC3(CC2)CC(c2ccccc2)=NO3)c1,10.8% (inactive)
6,O=C(NC(=S)NCCC1=CCCCC1)c1ccc(Br)o1,4.9% (inactive)
7,CC(=O)/C=C1\N(C)c2ccc(C)cc2C1(C)C,9.7% (inactive)
8,C[N+]1=C(/C=C/Nc2ccccc2Cl)C(C)(C)c2ccccc21,0.9% (inactive)
9,COc1ccc(NS(=O)(=O)c2ccc3nc(COc4ccc5ccccc5c4)[nH]c3c2)cc1,20.6% (inactive)
10,C=CCNC(=O)c1ccc([N+](=O)[O-])c(Cl)c1,-0.3% (inactive)
11,Cc1c(CN2CCN(CC(C)(C)C)C(CCO)C2)[nH]c2ccccc12 (centres undefined),7.5% (inactive)
12,Nn1c(SCC(=O)Nc2ccc(F)cc2)nnc1-c1cccnc1,16.8% (inactive)
13,CN=C1CC(C)(C)CC(=O)/C1=C(/O)CCC(=O)NC,11.2% (inactive)
14,O=C(c1csc2ccccc12)n1cccn1,-12.1% (inactive)
15,N#Cc1c(/N=C/c2ccccc2)oc(-c2ccccc2)c1-c1ccccc1,-11.7% (inactive)
16,COCCn1c(SCC(=O)NC2CCCC2)nnc1-c1ccncc1,1.6% (inactive)
17,CCOC(=O)C1C(C(=O)OCC)C1(c1ccccc1)c1ccccc1 (centres undefined),94.1% (active)
18,O=C(O)c1cc2c(cc1NC(=O)c1ccccc1OC(F)F)OCCCO2,-0.6% (inactive)
19,N=c1c(C(=O)NCc2ccco2)cc2c(=O)n3ccccc3nc2n1C1CCCC1,7.5% (inactive)
20,CC(=O)O[C@@H]1[C@H]2[C@@H](C[C@@H](C)[C@@H]3CCC(=O)[C@@]13C)OC(=O)[C@@H]2C,6.6% (inactive)
